Measured values from PubChem BioAssay AID1159580 (chemical genetic matrix, 2015).
Hit rate of the full screen: of about 5,500 compounds, about 2,000 (36%) were called active. About 18% were inconclusive and are not listed. Rule as the data show it: active = normalized growth mostly below about 0.91 (no sharp cut-off); inconclusive = no clear call, values can overlap the other calls; inactive = mostly above about 0.92. Some of the results follow.

Test: chemical genetic growth profiling, strain panel (AID 1159580);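 also: tested at 20 µM; growth read once vehicle control cultures reached saturation at 30 °C; 1 = growth at the plate median or of vehicle wells; lower values mean less growth of the strain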
Conditions: growth OD

Measured: normalized growth

COc1cc(OC)c2c(c1Cl)OC1(C2=O)C(O)=CC(=O)CC1C (stereo unspecified)
inactive: S. cerevisiae deletion strains, locus YJR075W, strain HOC1, hits give low values 1.02 | S. cerevisiae deletion strains, locus YKL009W, strain mrt4, hits give low values 1.01 | S. cerevisiae deletion strains, locus YKL068W, hits give low values 0.991 | S. cerevisiae deletion strains, locus YKL085W, strain MDH1 (second series), hits give low values 1.01 | S. cerevisiae deletion strains, locus YKL085W, strain MDH1, hits give low values 1.01 | S. cerevisiae deletion strains, locus YKL160W, strain elf1, hits give low values 1.01 | S. cerevisiae deletion strains, locus YKR001C, strain vps1, hits give low values 1.03 | S. cerevisiae deletion strains, locus YKR026C, strain gcn3, hits give low values 1.01 | S. cerevisiae deletion strains, locus YKR091W, strain srl3, hits give low values 1.01 | S. cerevisiae deletion strains, locus YLL001W, strain dnm1, hits give low values 1 | S. cerevisiae deletion strains, locus YLL026W, hits give low values 1.01 | S. cerevisiae deletion strains, locus YLL041C, strain sdh2, hits give low values 1.01 | S. cerevisiae deletion strains, locus YLR027C, strain aat2, hits give low values 1.03 | S. cerevisiae deletion strains, locus YLR039C, strain RIC1, hits give low values 1.08 | S. cerevisiae deletion strains, locus YLR058C, strain SHM2, hits give low values 1.03 | S. cerevisiae deletion strains, locus YLR102C, strain apc9, hits give low values 0.991 | S. cerevisiae deletion strains, locus YLR113W, strain HOG1, hits give low values 1.04 | S. cerevisiae deletion strains, locus YLR221C, strain rsa3, hits give low values 1.02 | S. cerevisiae deletion strains, locus YLR258W, strain gsy2, hits give low values 1 | S. cerevisiae deletion strains, locus YLR262C, strain YPT6 (second series), hits give low values 1.02 | S. cerevisiae deletion strains, locus YLR262C, strain YPT6, hits give low values 1.06 | S. cerevisiae deletion strains, locus YLR268W, strain sec22, hits give low values 1.02 | S. cerevisiae deletion strains, locus YLR320W, strain mms22, hits give low values 1.02 | S. cerevisiae deletion strains, locus YLR342W, strain FKS1 (second series), hits give low values 1.06 | S. cerevisiae deletion strains, locus YLR342W, strain FKS1, hits give low values 1.01 | S. cerevisiae deletion strains, locus YLR357W, strain rsc2, hits give low values 1.02 | S. cerevisiae deletion strains, locus YLR370C, strain arc18, hits give low values 1.01 | S. cerevisiae deletion strains, locus YLR371W, strain rom2, hits give low values 1 | S. cerevisiae deletion strains, locus YLR384C, strain iki3, hits give low values 1.01 | S. cerevisiae deletion strains, locus YLR418C, strain cdc73, hits give low values 0.992 | S. cerevisiae deletion strains, locus YML016C, strain PPZ1, hits give low values 1.03 | S. cerevisiae deletion strains, locus YML032C, strain rad52, hits give low values 1 | S. cerevisiae deletion strains, locus YML120C, strain ndi1, hits give low values 1.01 | S. cerevisiae deletion strains, locus YML124C, strain tub3, hits give low values 0.991 | S. cerevisiae deletion strains, locus YMR058W, strain fet3, hits give low values 1.01 | S. cerevisiae deletion strains, locus YMR078C, strain ctf18, hits give low values 0.98 | S. cerevisiae deletion strains, locus YMR125W, strain sto1, hits give low values 1.01 | S. cerevisiae deletion strains, locus YMR129W, hits give low values 1.01 | S. cerevisiae deletion strains, locus YMR205C, strain PFK2, hits give low values 1.02 | S. cerevisiae deletion strains, locus YMR223W, strain ubp8, hits give low values 1.01 | S. cerevisiae deletion strains, locus YMR231W, strain pep5, hits give low values 0.995 | S. cerevisiae deletion strains, locus YMR307W, strain GAS1, hits give low values 1.04 | S. cerevisiae deletion strains, locus YNL067W, strain RPL9B, hits give low values 1.01 | S. cerevisiae deletion strains, locus YNL071W, strain lat1, hits give low values 1.01 | S. cerevisiae deletion strains, locus YNL128W, strain TEP1, hits give low values 1.03 | S. cerevisiae deletion strains, locus YNL183C, strain NPR1, hits give low values 0.932 | S. cerevisiae deletion strains, locus YNL209W, strain ssb2, hits give low values 1.03 | S. cerevisiae deletion strains, locus YNL233W, strain BNI4, hits give low values 1.02 | S. cerevisiae deletion strains, locus YNL248C, strain rpa49, hits give low values 1.01 | S. cerevisiae deletion strains, locus YNL250W, strain rad50, hits give low values 0.992 | S. cerevisiae deletion strains, locus YNL271C, strain bni1, hits give low values 0.984 | S. cerevisiae deletion strains, locus YNL298W, strain CLA4, hits give low values 1.01 | S. cerevisiae deletion strains, locus YNL307C, strain MCK1, hits give low values 0.993 | S. cerevisiae deletion strains, locus YNL322C, strain KRE1 (second series), hits give low values 1.01 | S. cerevisiae deletion strains, locus YNL322C, strain KRE1, hits give low values 1.02 | S. cerevisiae deletion strains, locus YNR049C, strain mso1, hits give low values 1 | S. cerevisiae deletion strains, locus YNR052C, strain pop2, hits give low values 0.969 | S. cerevisiae deletion strains, locus YOL006C, strain TOP1, hits give low values 1.2 | S. cerevisiae deletion strains, locus YOL012C, strain htz1 1.12 | S. cerevisiae deletion strains, locus YOL147C, strain pex11, hits give low values 1 | S. cerevisiae deletion strains, locus YOR001W, strain rrp6, hits give low values 1.01 | S. cerevisiae deletion strains, locus YOR061W, strain CKA2, hits give low values 1.04 | S. cerevisiae deletion strains, locus YOR069W, strain VPS5, hits give low values 1.02 | S. cerevisiae deletion strains, locus YOR070C, strain gyp1, hits give low values 1.02 | S. cerevisiae deletion strains, locus YOR080W, strain dia2, hits give low values 1.01 | S. cerevisiae deletion strains, locus YOR083W, strain WHI5, hits give low values 1.01 | S. cerevisiae deletion strains, locus YOR106W, strain vam3, hits give low values 1.02 | S. cerevisiae deletion strains, locus YOR136W, strain idh2, hits give low values 1 | S. cerevisiae deletion strains, locus YOR144C, strain elg1, hits give low values 0.996 | S. cerevisiae deletion strains, locus YOR184W, strain ser1, hits give low values 1.04 | S. cerevisiae deletion strains, locus YOR231W, strain MKK1, hits give low values 0.978 | S. cerevisiae deletion strains, locus YOR265W, strain rbl2, hits give low values 1 | S. cerevisiae deletion strains, locus YOR270C, strain vph1, hits give low values 1.05 | S. cerevisiae deletion strains, locus YOR290C, strain snf2, hits give low values 1.02 | S. cerevisiae deletion strains, locus YOR316C, strain cot1, hits give low values 0.992 | S. cerevisiae deletion strains, locus YPL051W, strain arl3, hits give low values 0.999 | S. cerevisiae deletion strains, locus YPL078C, strain atp4, hits give low values 1.01 | S. cerevisiae deletion strains, locus YPL106C, strain sse1, hits give low values 1 | S. cerevisiae deletion strains, locus YPL240C, strain hsp82, hits give low values 1 | S. cerevisiae deletion strains, locus YPL256C, strain CLN2, hits give low values 0.979 | S. cerevisiae deletion strains, locus YPR119W, strain clb2, hits give low values 0.986 | S. cerevisiae deletion strains, locus YPR141C, strain kar3, hits give low values 0.988 | S. cerevisiae deletion strains, locus YPR163C, strain tif3, hits give low values 0.995 | S. cerevisiae deletion strains, locus YPR167C, strain met16, hits give low values 0.997 | S. cerevisiae deletion strains, strain wtn01, hits give low values 1.04 | S. cerevisiae strains, strain wild type, hits give low values 1.04
